Assay results from PubChem BioAssay AID485364 (National Center for Advancing Translational Sciences (NCATS), 2010).
The campaign covered roughly 360,000 compounds. About 11,000 (3.1%) were called active. Roughly 4% stayed inconclusive and do not appear here. The sample as a whole holds a higher share of actives than the screen did. A number with no mark means an inactive call. Calls come from the whole dose curve; as a rule, active = well fitted inhibition curve with a large enough effect; inconclusive = small, poorly fitted or top-dose-only effect; inactive = no such curve, though single readings can be large or run the other way.

target: Schistosoma mansoni thioredoxin glutathione reductase (TGR) (UniProt Q962Y6); assay: qHTS Assay for the Inhibitors of Schistosoma Mansoni Peroxiredoxins; conditions: purified TGR, DTNB reduction, TNB absorbance 405 nm; series mostly up to 114 µM; activity change, negative = inhibition: at the top concentration; note: nearly all actives have a fitted effect of over 60% in size
In short: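 First, TGR (20 nM dispensed) and NADPH were mixed with compound. Second, a 15 min room-temperature incubation followed. Third, further NADPH and then DTNB were added to start the reaction. Finally, TNB absorbance was monitored kinetically.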
% is set by controls: 0 for no effect and ±100 for the full control effect; potency is the fitted concentration of half-maximal effect.

SMILES	activity change, negative = inhibition [%]	Potency
CCc1ccc(CCC(=O)Nc2ccc(S(N)(=O)=O)cc2)o1		50.1 µM (active)
O=C1Oc2ccccc2C(=O)/C1=C/c1ccccc1O		2 µM (active)
COc1ccc(Cl)cc1NC(=O)c1sc2nc3c(cc2c1N)CN(C)CC3	0.374	
S=C(NCc1ccc2c(c1)OCO2)NCc1ccco1		35.5 µM (active)
CCn1c(O)c2ccc(C(=O)N=NC(=O)c3cccnc3)cc2c1O		100 µM (active)
Cc1nnc(NC(=O)C(c2ccccc2)c2ccccc2)s1	-4.87	
O=S(=O)(c1cc(Cl)ccc1Cl)N1CCN(Cc2ccco2)CC1	-16.2	
Cc1ccc(NNC(=O)C2CCC2)cc1C		56.2 µM (active)
CS/C(=C\[N+](=O)[O-])Nc1ccc(C)cc1		0.316 µM (active)
COc1ccc(S(=O)(=O)c2c(Nc3ccc(C)cc3)sc(C(=O)c3ccc(C)cc3)c2N)cc1	-2.02	
COc1ccc(Cn2ccc3nc(C)c(C(=O)Nc4ccc(C)c(F)c4)cc3c2=O)cc1	-0.138	
NC(=O)CSc1oc(-c2cccs2)nc1S(=O)(=O)c1ccccc1	-20.4	
Cc1ccccc1CNC(=O)CCCn1nc(C)c2sc3ccccc3c2c1=O	22	
CCOc1ccc(N2C(=O)CSC2=NC#N)cc1	-3.07	
O=S(=O)(c1ccc(Br)cc1)c1nnn2c1nc(N1CCOCC1)c1sccc12	4.43	
Cc1ccc2nc(COc3cccc(NC(=O)c4ccccc4Cl)c3)cc(=O)n2c1	3.97	
Cc1c(Cl)cccc1NC(=S)NCc1ccc2c(c1)OCO2	3.48	
O=[N+]([O-])c1cccc(S(=O)(=O)NCc2ccccn2)c1	-6.1	
COc1cc(NC(=O)c2cc3ccc4cccnc4c3[nH]2)cc(OC)c1OC	12.9	
NS(=O)(=O)c1ccc(NC(=O)COC(=O)c2ccco2)cc1	-0.38	
CCN(CC)c1nn2c(=O)c(C(=O)NCCc3ccccc3)cnc2s1	37.5	

SMILES	activity change, negative = inhibition [%]	Potency
Cc1nc2ccccn2c(=O)c1NC(=O)c1c(F)cccc1F	2.55	
CCS(=O)(=O)N1CCc2cc(C(=O)NCc3ccc(C)cc3)ccc21	0.0863	
Cc1cc(NC(=O)CC(C)C)cc(-c2nc3ncccc3o2)c1O	1.96	
Cc1ccc(C)c(CN2C(=O)c3ccccc3S(=O)c3ccc(C(=O)N4CCOCC4)cc32)c1 (stereo not drawn)	-17.2	
COc1ccc(CC(=O)Nc2nc3n(n2)C(c2ccccc2)CC(=O)N3)cc1OC (stereo not drawn)	-29.1	
CCN(CCCNC(=O)c1cc2c(=O)n(CC)c3ccccc3c2s1)Cc1ccccc1	1.45	
O=C(CSCc1ccccc1)Nc1ccccc1	-21.5	
N#Cc1c(N)n(CCOC(=O)c2ccc(Cl)cc2)c2nc3ccccc3nc12	3.75	
CCCCc1nn2c(=O)cc(COC(=O)c3ccccc3NC(=O)C(C)(C)C)nc2s1	0.0611	
CCCCN(CCCNC(=O)c1cc(Nc2ccccc2OC)nc2ccccc12)c1ccccc1	-1.75	
O=C(NC1CCCCC1)c1ccc(Cn2c(SCc3ccccc3)nc3cccnc32)cc1	3.32	
Cc1cc(NS(=O)(=O)c2ccc3oc(=O)c4ncn(C)c4c3c2)ccc1Br	1.12	
Cc1cccc(-n2ccnc2SCC(=O)Nc2cccc3ccccc23)c1C	-0.262	
Cc1nc(CN2CCN(C(=O)CCc3nnc(Cc4c[nH]c5ccccc45)o3)CC2)cs1		39.8 µM (active)
COC(=O)CN(C(=S)Nc1ccc(Cl)cc1)C1CC(=O)N(c2ccc(OC)cc2)C1=O (stereo not drawn)	3.21	
COC(=O)c1ccc(CSc2ccccc2C)o1	8.62	
CCCN(CCC)C(=O)C(Cc1ccccc1)NS(=O)(=O)c1ccc2c(c1)c(=O)n(C)c(=O)n2C (stereo not drawn)	-10.4	
CCN(CC)c1ccc(C2C(C(N)=O)=C(C)Nc3nc(SCc4ccccc4)nn32)cc1 (stereo not drawn)	2.58	
CCCCn1c(CNC(=O)C23CC4CC(CC(C4)C2)C3)nnc1SCC(=O)Nc1ccc(C)cc1	-6.55	
COc1cc(NC(=O)CSc2nc3nc(C)c(Cc4ccc(C)cc4)c(C)n3n2)cc(OC)c1OC	3.82	
O=[N+]([O-])c1ccc(N=Cc2c(O)ccc3ccccc23)cc1		22.4 µM (active)

SMILES	activity change, negative = inhibition [%]	Potency
CSc1cccc(NC(=O)CN2C(=O)CCc3cc(S(=O)(=O)N4CCCCC4)ccc32)c1	0.0354	
CCOc1ccc(N(Cc2ccccc2)C(=O)c2nc(SCC)ncc2Cl)cc1	8.83	
CC(C)(C)c1ccc(C(=O)Nc2ccc3c(c2)CCCN3C(=O)c2cccs2)cc1	-3.61	
O=C(/C=C/c1ccc(F)cc1)NC(=S)NNC(=O)c1cccnc1	-1.91	
COc1ccccc1NC(=O)c1oc2ccccc2c1NC(=O)C(C)C	4.86	
Cc1ccc(CNC(=O)c2c(O)nc3c(C)cccn3c2=O)cc1	1.88	
CN1CCN(C(=O)C2=C[C@H](c3ccc4c(c3)OCO4)C[C@H](OCc3ccc(CO)cc3)O2)CC1	-1.84	
O=C1NC(=O)N(c2ccc(F)cc2)C(=O)/C1=C/c1ccc2c(c1)CCCN2Cc1ccccc1		17.8 µM (active)
CN(C)S(=O)(=O)c1ccc(N/C=C(\[N+](=O)[O-])S(=O)(=O)c2ccccc2)cc1		14.1 µM (active)
CCC(=O)Nc1cccc(-c2nc3cc(C)ccc3o2)c1	11	
O=C(Nc1ccc(F)cc1)C1CCN(C(=O)c2ccc([N+](=O)[O-])cc2)CC1	3.63	
CCCCn1c(=N)c(S(=O)(=O)c2ccccc2)cc2c(=O)n3cccc(C)c3nc21	11.7	
O=C(/C=C/c1ccccc1Cl)Nc1ccc(S(=O)(=O)Nc2ncccn2)cc1	6.23	
C/C(CC1CC(C)(C)OC1=O)=N/Nc1nc(-c2ccccc2)cs1 (stereo not drawn)	-10.8	
COc1ccc(CN2CCCC(N3CCc4ccccc4C3)C2)c(O)c1 (stereo not drawn)	-23	
Cc1cc(C)nc(NS(=O)(=O)c2ccc(NC(=O)c3cc(=O)c4ccc(C)c(C)c4o3)cc2)n1	8.3	
O=C(CSc1nccn1Cc1ccc(Cl)cc1)NCc1ccccc1	-4.14	
CSc1ccc(NC(=O)Cn2nnnc2-c2ccccc2F)cc1	3.69	
CC(C)c1ccc(NC(=O)c2ccc3c(O)c(S(=O)(=O)c4ccccc4)c(=O)[nH]c3c2)cc1	8.62	
CCOc1ccccc1C(=O)NC1(C(F)(F)F)C(=O)Nc2c1c(=O)[nH]c(=O)n2-c1ccc(F)cc1 (stereo not drawn)	8.33	
CCOC(=O)C(=CNNc1ccsc1C(=O)OC)C(=O)OCC		20 µM (active)
